According to the supplement of paper PMC6555819:

Assays:
Test in all cases: PBM binding z-score (relative to random genomic background probes); higher = stronger binding; sequences stand for … in GC…GCGATTGACAGCGTAGAATGAAGG
[1] = tested on: FXR:RXRa (NR concentration 270 nM, RXRa partner concentration 90 nM)
Method in brief: (§1)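 Scanned fluorescence from custom Agilent 4×180K protein-binding microarrays was regression-normalized. Binding z-scores use random background probes as reference. Ligand-free nuclear receptor dimers were incubated on the arrays for 1 h and detected with antibodies against each partner (one per run).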

[2] = tested on: LXRa:RXRa (NR concentration 270 nM, RXRa partner concentration 90 nM)
Method in brief: as §1

[3] = tested on: LXRa homodimer (NR concentration 270 nM)
Method in brief: as §1

[4] = tested on: LXRb:RXRa (NR concentration 270 nM, RXRa partner concentration 90 nM)
Method in brief: as §1

[5] = tested on: LXRb homodimer (NR concentration 270 nM)
Method in brief: as §1

[6] = tested on: PPARa:RXRa (NR concentration 270 nM, RXRa partner concentration 90 nM)
Method in brief: as §1

[7] = tested on: PPARg:RXRa (NR concentration 180 nM, RXRa partner concentration 90 nM)
Method in brief: as §1

[8] = tested on: PPARg:RXRa 270nM:90nM, anti-RXR (NR concentration 270 nM, RXRa partner concentration 90 nM)
Method in brief: as §1

[9] = tested on: PPARg:RXRa 30nM:10nM, anti-RXR (NR concentration 30 nM, RXRa partner concentration 10 nM)
Method in brief: as §1

[10] = tested on: PPARg:RXRa 90nM:30nM, anti-RXR (NR concentration 90 nM, RXRa partner concentration 30 nM)
Method in brief: as §1

[11] = tested on: PPARg:RXRa DBDmut IVT, anti-RXR (DBD mutation: RXRa K156A/R161A, NR concentration 270 nM, RXRa partner concentration 90 nM)
Method in brief: as §1

[12] = tested on: PPARg:RXRa IVT, anti-PPARg (NR concentration 270 nM, RXRa partner concentration 90 nM)
Method in brief: as §1

[13] = tested on: PPARg DBDmut:RXRa IVT, anti-PPARg (DBD mutation: PPARg1 K132A/R137A, NR concentration 270 nM, RXRa partner concentration 90 nM)
Method in brief: as §1

[14] = tested on: PPARg DBDmut IVT, anti-PPARg (DBD mutation: PPARg1 K132A/R137A, NR concentration 270 nM)
Method in brief: as §1

[15] = tested on: PPARg homodimer (NR concentration 180 nM)
Method in brief: as §1

[16] = tested on: PXR:RXRa (NR concentration 270 nM, RXRa partner concentration 90 nM)
Method in brief: as §1

[17] = tested on: PXR homodimer (NR concentration 270 nM)
Method in brief: as §1

[18] = tested on: RARa:RXR (NR concentration 270 nM, RXRa partner concentration 90 nM)
Method in brief: as §1

[19] = tested on: RARa homodimer (NR concentration 270 nM)
Method in brief: as §1

[20] = tested on: RARb:RXRa (NR concentration 270 nM, RXRa partner concentration 90 nM)
Method in brief: as §1

Sequence: CCTAGTTGGTCAGGAGGTCAGACACCGGATATGA
- PBM binding z-score [1]: 2.18
- PBM binding z-score [2]: 2.3
- PBM binding z-score [3]: 0.868
- PBM binding z-score [4]: 2.16
- PBM binding z-score [5]: 0.128
- PBM binding z-score [6]: 3.04
- PBM binding z-score [7]: 2.05
- PBM binding z-score [8]: 2.35
- PBM binding z-score [9]: 0.691
- PBM binding z-score [10]: 1.69
- PBM binding z-score [11]: 1.06
- PBM binding z-score [12]: 2.24
- PBM binding z-score [13]: 0.271
- PBM binding z-score [14]: 0.265
- PBM binding z-score [15]: 2.85
- PBM binding z-score [16]: 2.7
- PBM binding z-score [17]: 0.934
- PBM binding z-score [18]: 3.13
- PBM binding z-score [19]: 1.66
- PBM binding z-score [20]: 2.92

Sequence: CCTAATGGGCCACGAAAGGTCATTGATTCAGTGA
- PBM binding z-score [1]: 3.91
- PBM binding z-score [2]: 5.44
- PBM binding z-score [3]: 4.82
- PBM binding z-score [4]: 4.5
- PBM binding z-score [5]: 0.556
- PBM binding z-score [6]: 4.42
- PBM binding z-score [7]: 3.05
- PBM binding z-score [8]: 4.1
- PBM binding z-score [9]: 1.8
- PBM binding z-score [10]: 3.4
- PBM binding z-score [11]: 3.95
- PBM binding z-score [12]: 4.1
- PBM binding z-score [13]: 0.487
- PBM binding z-score [14]: 0.297
- PBM binding z-score [15]: 2.38
- PBM binding z-score [16]: 5.44
- PBM binding z-score [17]: 1.32
- PBM binding z-score [18]: 5.08
- PBM binding z-score [19]: 0.945
- PBM binding z-score [20]: 4.16

Sequence: GCTCGGAGGACAAGGTCAGAGCTTTGTCCGTAGA
- PBM binding z-score [1]: 1.71
- PBM binding z-score [2]: 2.02
- PBM binding z-score [3]: -0.543
- PBM binding z-score [4]: 1.29
- PBM binding z-score [5]: -0.667
- PBM binding z-score [6]: 2.5
- PBM binding z-score [7]: 0.957
- PBM binding z-score [8]: 1.67
- PBM binding z-score [9]: -0.521
- PBM binding z-score [10]: 0.794
- PBM binding z-score [11]: -0.433
- PBM binding z-score [12]: 0.861
- PBM binding z-score [13]: -1.56
- PBM binding z-score [14]: -1.45
- PBM binding z-score [15]: 0.708
- PBM binding z-score [16]: 1.55
- PBM binding z-score [17]: -0.264
- PBM binding z-score [18]: 2.24
- PBM binding z-score [19]: -0.542
- PBM binding z-score [20]: 3.52

Sequence: CGAACGATGGCATGAGTTGATAGCAAATGCCGAT
- PBM binding z-score [1]: -0.377
- PBM binding z-score [2]: -0.686
- PBM binding z-score [3]: -0.408
- PBM binding z-score [4]: -0.556
- PBM binding z-score [5]: -0.839
- PBM binding z-score [6]: -0.496
- PBM binding z-score [7]: 0.77
- PBM binding z-score [8]: 0.203
- PBM binding z-score [9]: 0.0969
- PBM binding z-score [10]: -0.044
- PBM binding z-score [11]: -0.534
- PBM binding z-score [12]: -0.676
- PBM binding z-score [13]: -0.379
- PBM binding z-score [14]: -0.0268
- PBM binding z-score [15]: 0.126
- PBM binding z-score [16]: -0.184
- PBM binding z-score [17]: -0.0321
- PBM binding z-score [18]: -0.0116
- PBM binding z-score [19]: -0.0736
- PBM binding z-score [20]: -0.391

Sequence: TCTAGTAGGTTACCAATGGGGCATTCAGCTTTCT
- PBM binding z-score [1]: 0.412
- PBM binding z-score [2]: 1.74
- PBM binding z-score [3]: -0.049
- PBM binding z-score [4]: 1.37
- PBM binding z-score [5]: 0.0938
- PBM binding z-score [6]: 2.14
- PBM binding z-score [7]: 2.38
- PBM binding z-score [8]: 2.93
- PBM binding z-score [9]: 3.2
- PBM binding z-score [10]: 2.81
- PBM binding z-score [11]: 5.22
- PBM binding z-score [12]: 5.27
- PBM binding z-score [13]: 0.435
- PBM binding z-score [14]: 0.135
- PBM binding z-score [15]: 0.405
- PBM binding z-score [16]: 0.365
- PBM binding z-score [17]: -0.176
- PBM binding z-score [18]: 0.372
- PBM binding z-score [19]: 5.32e-05
- PBM binding z-score [20]: 1.26

Sequence: CAAACAAGGTCAAGAGGTCAAAGTCCGCTTCCCG
- PBM binding z-score [3]: 7.29
- PBM binding z-score [5]: 2.87
- PBM binding z-score [7]: 8.71
- PBM binding z-score [8]: 8.05
- PBM binding z-score [9]: 6.08
- PBM binding z-score [10]: 7.7
- PBM binding z-score [11]: 5.59
- PBM binding z-score [12]: 6.52
- PBM binding z-score [13]: 1.74
- PBM binding z-score [14]: 1.24
- PBM binding z-score [15]: 8.18
- PBM binding z-score [17]: 5.91
- PBM binding z-score [19]: 4.23

Sequence: TCTTGTAGATGAATAGAGGTTAAGAAAGTGCGCT
- PBM binding z-score [1]: 1.46
- PBM binding z-score [2]: 3.5
- PBM binding z-score [3]: 0.638
- PBM binding z-score [4]: 1.98
- PBM binding z-score [5]: 0.559
- PBM binding z-score [6]: 1.93
- PBM binding z-score [7]: 0.366
- PBM binding z-score [8]: 2.17
- PBM binding z-score [9]: 3.31
- PBM binding z-score [10]: 2.67
- PBM binding z-score [11]: 2.5
- PBM binding z-score [12]: 1.18
- PBM binding z-score [13]: 0.58
- PBM binding z-score [14]: 0.95
- PBM binding z-score [15]: 0.765
- PBM binding z-score [16]: 3.01
- PBM binding z-score [17]: 0.505
- PBM binding z-score [18]: 1.86
- PBM binding z-score [19]: 1.12
- PBM binding z-score [20]: 1.01

Sequence: CCGACTGGGGCAGAAAGGTTAGCATACCATCCGG
- PBM binding z-score [1]: -0.121
- PBM binding z-score [2]: 0.018
- PBM binding z-score [3]: -0.422
- PBM binding z-score [4]: 0.0251
- PBM binding z-score [5]: -1.09
- PBM binding z-score [6]: 1.22
- PBM binding z-score [7]: 1.22
- PBM binding z-score [8]: 1.7
- PBM binding z-score [9]: -0.0378
- PBM binding z-score [10]: 0.958
- PBM binding z-score [11]: 1.54
- PBM binding z-score [12]: 1.41
- PBM binding z-score [13]: -0.783
- PBM binding z-score [14]: -1.16
- PBM binding z-score [15]: -0.251
- PBM binding z-score [16]: 0.123
- PBM binding z-score [17]: -0.44
- PBM binding z-score [18]: 0.634
- PBM binding z-score [19]: 0.154
- PBM binding z-score [20]: 1.43

Sequence: CAAACTACGTCACCGGAAGGTCAAAGTCCGCATG
- PBM binding z-score [1]: 3.24
- PBM binding z-score [2]: 3.3
- PBM binding z-score [3]: 3.72
- PBM binding z-score [4]: 3.48
- PBM binding z-score [5]: 1.01
- PBM binding z-score [6]: 3.5
- PBM binding z-score [7]: 1.14
- PBM binding z-score [8]: 1.71
- PBM binding z-score [9]: 0.159
- PBM binding z-score [10]: 1.15
- PBM binding z-score [11]: 0.517
- PBM binding z-score [12]: 1.61
- PBM binding z-score [13]: 0.449
- PBM binding z-score [14]: 1.03
- PBM binding z-score [15]: 2.68
- PBM binding z-score [16]: 3.83
- PBM binding z-score [17]: 1.39
- PBM binding z-score [18]: 4.14
- PBM binding z-score [19]: 1.23
- PBM binding z-score [20]: 3.3
